High-throughput results deposited in PubChem by National Center for Advancing Translational Sciences (NCATS).
Most compounds without a hit are left out; they make up all but 2.8% or so of the library.
GLP1R cytotox = cytotoxicity counter-screen for GLP-1 receptor inverse agonists | AID 624418 | Potency, µM (titrated, usually from 38.3 µM), actives largely listed as inhibitors | HEK293 cAMP-luciferase reporter cells, luminescence, 24 h | 410,000 tested, 0.13% active;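 note: loss of luciferase light is scored as toxicity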
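Here, cytotoxicity is scored as loss of luminescence. The MLSMR collection was tested on cells seeded in medium containing 10% Nu serum, with a 24 hr compound exposure preceded by 12 hours of culture.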
GLP1R ag = GLP-1 receptor (human) agonism | HEK293 GLP-1R CRE-luciferase, luminescence, 4-6 h; cells express a hypersensitive GLP-1R form | Potency, µM (titrated, usually from 45.6 µM), hits mostly activators | 380,000 tested, 0.007% active | AID 624172
Target sequence (P43220 whole entry, looked up): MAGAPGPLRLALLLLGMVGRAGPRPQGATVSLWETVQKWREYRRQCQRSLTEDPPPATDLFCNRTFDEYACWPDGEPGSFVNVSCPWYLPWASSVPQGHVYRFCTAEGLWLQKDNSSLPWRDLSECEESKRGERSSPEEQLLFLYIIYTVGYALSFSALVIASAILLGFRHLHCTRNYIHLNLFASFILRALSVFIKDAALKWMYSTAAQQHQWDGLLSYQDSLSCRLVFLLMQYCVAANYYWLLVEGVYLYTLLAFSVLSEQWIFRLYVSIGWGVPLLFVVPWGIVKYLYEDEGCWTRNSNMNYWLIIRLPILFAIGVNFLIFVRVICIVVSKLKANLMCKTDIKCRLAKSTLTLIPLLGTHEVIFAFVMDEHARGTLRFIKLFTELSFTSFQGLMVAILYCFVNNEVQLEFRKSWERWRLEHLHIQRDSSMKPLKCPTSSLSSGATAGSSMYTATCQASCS
GLP1R inv ag = GLP-1 receptor (human) inverse agonism; P43220; HEK293 GLP-1R CRE-luciferase, luminescence, 24 h; GLP-1R form is constitutively active; Potency, µM (titrated, usually from 38.3 µM), hits mostly inhibitors; 410,000 tested, 1.6% active; AID 624417; note: nearly all actives have a fitted effect of over 55% in size
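Inverse agonists were sought by their lowering of basal cAMP reporter luciferase output in HEK293 cells stably carrying constitutively active human GLP-1R, after 24 h compound treatment.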
BRCA1 expr up = BRCA1 expression activation. MCF7-BRCA1-FFLuc reporter, luminescence, 48 h; response scale: scaled: vehicle 0%, 10 µM genistein 100%. AID 624202. 380,000 tested, 1.1% active. Potency, µM (top dose mostly 46.1 µM), hits mostly activators; note: nearly all actives have a fitted effect of over 80% in size
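Compounds are tested at multiple concentrations on MCF7 BRCA1-luciferase reporter cells seeded at 2000 per well; after 48 h, a single luminescence end-point is taken and curves fitted to the normalized data.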
Mito fusion yeast = inhibitors of mitochondrial division or activators of mitochondrial fusion. S. cerevisiae fusion-defective mutant growth rescue, CellTiterGlo 48 h. Potency, µM (top dose mostly 46.1 µM), usual class: activators. 320,000 tested, 0.23% active; note: nearly all actives have a fitted effect of over 45% in size
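Temperature-sensitive fusion-defective S. cerevisiae (e.g. fzo1-1, mgm1-5) were grown with compound in YPEG medium (3% ethanol, 3% glycerol) for 48 hours at 37C. Growth rescue was measured as viability by CellTiterGlo luminescence after 10 minutes at ambient.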
Large screens that a line does not name were inactive. Calls come from the whole dose curve; as a rule, active = well fitted curve in the direction sought with a large enough effect; inconclusive = small, poorly fitted or top-dose-only effect, or another doubt; inactive = no such curve, though single readings can be large; an effect the other way counts as inactive or inconclusive.

O=C(NCCCc1ccccc1)c1ccccc1	BRCA1 expr up 10µM
N/C(CS(=O)(=O)c1ccccn1)=N\OC(=O)c1ccc(Cl)cc1	BRCA1 expr up inconclusive
N#CCCN(C(=O)CCl)c1cccc(Cl)c1	GLP1R inv ag 2.2µM
Nc1ccc2c(c1)CC(=O)c1ccccc1S2	none
Cc1ccc(NC(=O)c2ccc(C(C)(C)C)cc2)cc1[N+](=O)[O-]	BRCA1 expr up 8.9µM
CN(C)S(=O)(=O)c1cccc(NC(=O)COC(=O)c2cc3ccccc3oc2=O)c1	BRCA1 expr up 10µM
Cc1ccccc1NC(=O)c1c([N+](=O)[O-])c(C(C)(C)C)nn1C	GLP1R inv ag inconclusive
CCCCC[C@H]1CN(Cc2ccccc2)C(=O)[C@@H]1CC(=O)NCc1ccccc1	GLP1R inv ag 10µM
CCN(CC)S(=O)(=O)c1cc(NC(=O)C2CC(=O)N(Cc3ccccc3)C2)ccc1Cl (configuration not stated)	GLP1R inv ag 10µM
O=C(CNC(=O)c1ccc(Cl)cc1Cl)OCc1nnc(-c2ccccc2Br)o1	none (no result: Mito fusion yeast)
O=C(c1ccc(Cl)cc1)N1CCN(CCOc2ccccc2)CC1	GLP1R inv ag 11.2µM
O=C(N/N=C/c1cccc2ccccc12)c1n[nH]c2c1CCCC2	GLP1R inv ag 1.1µM
Cc1ccc(Cn2cc(/C=N/Nc3ccc([N+](=O)[O-])cn3)c3ccccc32)cc1	GLP1R cytotox inconclusive, GLP1R inv ag 11.2µM
CCCCCCCN(C(=O)CCl)c1cccc(C)c1	GLP1R inv ag inconclusive
CCOC(=O)c1c(/N=C/N(C)C)sc(/C=N/Nc2ccccc2)c1-c1ccc(Cl)cc1	GLP1R inv ag 10µM
Cc1ccc(N2CCN(C(=O)c3c(C)oc4ncn(CC(C)C)c(=O)c34)CC2)c(C)c1	none (no result: GLP1R ag, Mito fusion yeast)
OCC1(Cc2cccc(Cl)c2)CCCN(Cc2ccc3cc(F)ccc3n2)C1 (configuration not stated)	GLP1R inv ag 13µM
Cc1cc(CN2CCCC(CO)(Cc3cccc(Cl)c3)C2)n[nH]1 (configuration not stated)	GLP1R inv ag inconclusive
COc1cccc(NC(=O)C2(C)CCN2CCc2ccccc2)c1 (configuration not stated)	GLP1R inv ag 11.2µM (no result: Mito fusion yeast)
CCOc1cc2[nH]c(=O)n(CCCCCC(=O)NC(C)CC)c(=O)c2cc1OCC (configuration not stated)	none (no result: GLP1R ag, BRCA1 expr up, Mito fusion yeast)
CC1=C(C(=O)N(C)C)CC(CC(=O)NC(c2ccccc2)c2ccccc2)C(=O)N1Cc1ccc(C(C)(C)C)cc1 (configuration not stated)	GLP1R inv ag inconclusive (no result: Mito fusion yeast)
Cc1nn(Cc2ccc(Cl)c(Cl)c2)c(C)c1NC(=O)c1cn(-c2ccccc2)nc1-c1ccccc1	GLP1R inv ag 10µM
O=[N+]([O-])c1ccc(CSc2ccc(S(=O)(=O)N3CCCCCC3)cn2)cc1	GLP1R inv ag 11µM
CCN(CC)CCCNC(=O)c1ccc2c(Cl)c3c(nc2c1)CCCC3	GLP1R cytotox inconclusive, GLP1R inv ag 4.47µM
COc1ccc(C2/C=C\CN(C(=O)c3ccc(C)cc3)CC(=O)N2Cc2ccc(F)cc2)cc1 (configuration not stated)	none
OC(COc1ccc2c(c1)OCO2)CN1CCN(c2ccccc2)CC1 (configuration not stated)	GLP1R inv ag 8.9µM
Cc1cccc(NC(=O)c2cnn3ccccc23)c1C	BRCA1 expr up 13µM
CCCCCCCCN1C(=O)[C@H](CC(=O)NCc2ccc(OC)c(OC)c2)C[C@@]2(C(=O)OCC)CCCC=C12	GLP1R cytotox inconclusive, GLP1R inv ag 10µM (no result: Mito fusion yeast)
CCCCNC(=O)c1c(CSc2ccccc2)noc1C(=O)NCc1ccccc1	GLP1R inv ag 10µM
Cc1ccc(OCCn2cc(C(=O)c3ccco3)c3ccccc32)cc1C	GLP1R inv ag 10µM (no result: GLP1R ag, BRCA1 expr up, Mito fusion yeast)
CCN(CC)C(=O)c1sc2nc(-c3ccc(OC)cc3)cn2c1C	BRCA1 expr up 2.8µM
OC(CNc1ccccc1)COc1ccc(OCC(O)CNc2ccccc2)cc1 (configuration not stated)	GLP1R inv ag 6.3µM
CCCCN(CCCC)C(=O)C1CCN(S(=O)(=O)c2cccc3nsnc23)CC1	none (no result: Mito fusion yeast)
N#C/C(=C/c1ccccc1[N+](=O)[O-])c1nc(C2CC2)cs1	Mito fusion yeast inconclusive
CCOC(=O)C1CCC(CN(Cc2ccc(OC)cc2)S(=O)(=O)c2ccc(C)cc2)CC1 (configuration not stated)	GLP1R inv ag inconclusive (no result: GLP1R ag, BRCA1 expr up, Mito fusion yeast)
CCN(CC)CCOC(=O)C(Cc1cccc2ccccc12)CC1CCCO1 (configuration not stated)	GLP1R inv ag inconclusive
CSC(=S)N/N=C/c1ccc(N(C)C)cc1	none
CCOC(=O)N1CCN(C(=O)c2ccc3nc(N4CCCCC4)sc3c2)CC1	BRCA1 expr up inconclusive
COc1ccc(C(=O)N2CCN(C3CCN(Cc4ccccc4)CC3)CC2)cc1OC	none
COc1cccc(CN2CCN(Cc3cc(OC)c(OC)c(OC)c3)CC2)c1OC	none
COc1ccccc1NS(=O)(=O)c1cccc(C(=O)NC2CCN(Cc3ccccc3)CC2)c1	GLP1R inv ag inconclusive
CCOC(=O)[C@@H]1[C@H]2COc3cc(OC)ccc3[C@@H]2N2C(=O)N(c3ccc(F)cc3)C(=O)[C@@]12C	none (no result: Mito fusion yeast)
C(=N\N1CCN(c2ccccn2)CC1)/c1ccco1	none
Cc1cc(OCCNCCO)cc(C)c1Cl	GLP1R inv ag 8.91µM
CCN1C(=O)C(=CC=CN(C)c2ccccc2)SC1=S	BRCA1 expr up 2.5µM (no result: Mito fusion yeast)
Cc1ccc(S(=O)(=O)N2CCCCC2)cc1NC(=O)COC(=O)C1(C)CC1(Cl)Cl (configuration not stated)	GLP1R inv ag 7.9µM
N/C(=N\OC(=O)c1ccc(Cl)cc1[N+](=O)[O-])c1ccccn1	GLP1R cytotox inconclusive, GLP1R inv ag inconclusive
CCCOc1ccc(C(=O)N2CCN(Cc3ccc4c(c3)OCO4)CC2)cc1	GLP1R inv ag 7.94µM
COC(=O)c1cc(S(=O)(=O)NCC2CCN(Cc3ccc(F)cc3)CC2)c[nH]1	none
CC(/C=N/NC(=O)c1cccc([N+](=O)[O-])c1)=C\c1ccccc1	none
CCC(C(=O)OCC(=O)Nc1cccc(C(C)=O)c1)c1ccccc1 (configuration not stated)	GLP1R inv ag inconclusive
Cc1ccc(C)c(N2CCN(S(=O)(=O)c3ccc(-c4cnc(C5CC5)o4)cc3)CC2)c1	GLP1R inv ag inconclusive (no result: GLP1R ag, Mito fusion yeast)
O=C(COC(=O)c1cc2ccccc2oc1=O)Nc1ccc(F)cc1F	BRCA1 expr up 10µM
Cc1ccccc1C(=O)Nc1cccc(N)c1	none
Cc1ccc(C(=O)c2cc3ccccc3o2)cc1C	GLP1R inv ag inconclusive, BRCA1 expr up 11µM
